Bioassay records deposited in PubChem by National Center for Advancing Translational Sciences (NCATS).
RXFP1 ag = qHTS Assay for Agonists of the Relaxin Receptor RXFP1 | Relaxin receptor 1 (Homo sapiens), Q9HBX9 | HEK293T-RXFP1 cAMP TR-FRET, 30 min; response scale: percent of porcine relaxin response, buffer zero | Potency, µM (titrated, usually from 57.5 µM), usual class: activators | 370,000 compounds, 0.3% hits; active = well fitted activation curve with a large enough effect; inconclusive = small, poorly fitted or top-dose-only effect; note: nearly all actives have a fitted effect of over 60% in size
Target sequence (Q9HBX9 whole entry, looked up): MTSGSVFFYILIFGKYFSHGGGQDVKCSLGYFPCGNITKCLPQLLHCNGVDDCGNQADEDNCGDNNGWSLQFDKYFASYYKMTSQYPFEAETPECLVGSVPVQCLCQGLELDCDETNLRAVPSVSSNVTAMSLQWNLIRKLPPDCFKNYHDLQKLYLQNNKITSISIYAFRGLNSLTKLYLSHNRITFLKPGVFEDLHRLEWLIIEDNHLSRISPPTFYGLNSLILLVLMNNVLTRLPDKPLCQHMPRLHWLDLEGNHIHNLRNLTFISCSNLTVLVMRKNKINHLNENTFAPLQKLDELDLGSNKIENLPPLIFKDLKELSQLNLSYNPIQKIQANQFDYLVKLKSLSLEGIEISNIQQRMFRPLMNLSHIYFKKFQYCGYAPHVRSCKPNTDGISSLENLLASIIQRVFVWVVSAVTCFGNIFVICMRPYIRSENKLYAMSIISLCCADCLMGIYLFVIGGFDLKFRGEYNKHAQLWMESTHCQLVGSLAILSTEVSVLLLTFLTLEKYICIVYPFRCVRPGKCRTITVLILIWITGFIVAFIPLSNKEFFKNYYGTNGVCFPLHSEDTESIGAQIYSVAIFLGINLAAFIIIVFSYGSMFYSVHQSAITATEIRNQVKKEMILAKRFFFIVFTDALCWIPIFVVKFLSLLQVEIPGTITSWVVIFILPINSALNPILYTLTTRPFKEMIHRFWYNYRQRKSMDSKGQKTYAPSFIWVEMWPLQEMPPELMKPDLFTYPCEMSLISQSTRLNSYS
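HEK293T cells stably expressing RXFP1 were pretreated with the PDE4 inhibitor Ro 20174, exposed to compounds for 30 min at 37C, lysed, and cAMP was read by TR-FRET. Data normalized to buffer (basal) and 29 nM porcine relaxin (100%).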
gsp antagonist = qHTS for Antagonists of gsp, the Etiologic Mutation Responsible for Fibrous Dysplasia/McCune-Albright Syndrome: qHTS | gsp-mutant cells, cAMP HTRF, 30 min | Potency, µM (highest dose often 76.9 µM), most hits filed as inhibitors | 340,000 compounds, 0.4% hits | AID 624288, 2012; calls by dose curve; cell line not stated here;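 note: intracellular cAMP measured with PDE inhibitor Ro 20-1724 present during compound exposure; nearly all actives have a fitted effect of over 65% in size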
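Cells, 2000/well, grown 16–24 h in DMEM 10% FBS with 0.5 mg/ml G418, then compounds plus […] (300 uM addition stock), 30 min at 37C. cAMP read by HTRF (cAMP-d2 and anti-cAMP antibody-K in lysis buffer) after 30 min RT.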
pAkt inh = HTS Assay for Inhibitors of Akt Phophorylation: Primary Screen; 360,000 compounds, 0.32% hits; Neuro2A IGF-stimulated pAkt S473 HTRF, 20 min; hits give low values; activity change, % for hits at 50 µM; AID 651550, 2012; in the data active = activity change below about -80%; inconclusive = mostly about -51% to -80%
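Single-point screen (50 µM final compound) in Neuro2A cells stimulated 20 min with 6 nM IGF at 37 deg C. After lysis, Ser473-phosphorylated Akt read by HTRF (ex 330 nm, em 615/665 nm) as the 665/615 ratio.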
gsp agonist = qHTS for Agonist of gsp, the Etiologic Mutation Responsible for Fibrous Dysplasia/McCune-Albright Syndrome: qHTS; gsp mutant cells, cAMP HTRF, 30 min; Potency, µM (highest dose often 76.9 µM), actives largely listed as activators; 340,000 compounds, 0.13% hits; active = well fitted activation curve with a large enough effect; inconclusive = small, poorly fitted or top-dose-only effect, or another doubt; inactive = no such curve, though single readings can be large or run the other way; cell line not stated here;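 note: phosphodiesterase inhibitor Ro 20-1724 added with compounds to block cAMP breakdown; nearly all actives have a fitted effect of over 60% in size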
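Cells stably selected in G418 were plated at 2000/well, grown 16-24 hr, then given compounds in DMSO with the PDE inhibitor […] (300 uM solution added) for 30 min at 37C; cAMP was read by HTRF.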
RXFP1 antagonist = qHTS Assay for Antagonists of the Relaxin Receptor RXFP1 | Relaxin receptor 1 (Homo sapiens), Q9HBX9 | HEK293-RXFP1, relaxin-stimulated cAMP HTRF, 30 min; hits give low values | activity change, negative = inhibition, % at 57.5 µM | 350,000 compounds, 0.59% hits | AID 1259400, 2018;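 active = activity change of -60% or lower, but not beyond a set lower limit; inconclusive = change between -60% and -40%, or beyond the set limit; inactive = change above -40%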
Large screens that a line does not name were inactive; ! = a repeat was not active. Most compounds without a hit are left out; they make up all but 1.2% or so of the library.

CN1C(=O)C(N=Nc2ccc([N+](=O)[O-])cc2)SC1=S (configuration not stated)	gsp antagonist 32µM, gsp agonist inconclusive (no result: RXFP1 ag)
COCC(=O)Nc1ccc([N+](=O)[O-])cc1OC	none
CCOC(=O)c1ccc(-c2ccc3oc(-c4ccsc4)cc(=O)c3c2)cc1F	gsp antagonist 7.1µM (no result: RXFP1 ag, gsp agonist, RXFP1 antagonist)
C[C@H](N)C(=O)N[C@@H](C)C(=O)NC1[C@H]2CN(c3nc4c(cc3F)c(=O)c(C(=O)O)cn4-c3ccc(F)cc3F)C[C@@H]12 (some centres not stated)	none (no result: RXFP1 ag, gsp antagonist, pAkt inh, gsp agonist)
CC(NC(CCc1ccccc1)C(=O)O)C(=O)N1C(=O)N(C)CC1C(=O)O (configuration not stated)	none (no result: RXFP1 ag, gsp antagonist, pAkt inh, gsp agonist)
CC1(C)COC(Cn2c3ccccc3c3ccccc32)O1 (configuration not stated)	RXFP1 antagonist -65
C=C(C)Cn1c(-c2ccncc2)n[nH]c1=S	RXFP1 antagonist -67 (no result: gsp antagonist)
C[N+](C)(C)CC(O)CC(=O)[O-] (configuration not stated)	none (no result: RXFP1 ag, gsp antagonist, pAkt inh, gsp agonist)
CCc1sc(C(=O)Nc2ccc3c(c2)OCO3)cc1C	RXFP1 antagonist -62.9 (no result: RXFP1 ag)
CCOC(=O)c1ccc(N2C(=O)c3[nH]nc(-c4ccc(C)cc4)c3C2c2cccc(F)c2)cc1 (configuration not stated)	none (no result: gsp antagonist, pAkt inh, gsp agonist, RXFP1 antagonist)
CCOc1ccc(NC(=O)c2csc3c2CCCC3)cc1	none (no result: RXFP1 antagonist)
O=c1c2ccccc2sn1-c1cc(S(=O)(=O)N2CCOCC2)ccc1N1CCCC1	gsp antagonist inconclusive, gsp agonist inconclusive, RXFP1 antagonist -62
CC(C)(C)CC(=O)OCC(=O)[C@@]1(O)CC[C@H]2[C@@H]3CCC4=CC(=O)C=C[C@]4(C)[C@H]3[C@@H](O)C[C@@]21C	none (no result: RXFP1 ag, gsp antagonist, pAkt inh, gsp agonist)
Cc1ccc(-n2nc(C)c3c(C(=O)NCc4ccccc4)cc(C4CC4)nc32)cc1	none (no result: gsp antagonist, pAkt inh, gsp agonist)
NC(=O)c1ccc(NC(=O)CN2CCN(S(=O)(=O)c3ccc4c(c3)OCCO4)CC2)cc1	gsp antagonist 50µM
COc1ccc(N2C(=O)C(Cl)=C(N3CCOCC3)C2=O)cc1	RXFP1 antagonist -62
O=C(NNc1c2ccccc2nc2ccccc12)c1cccc(O)c1	none
COc1cccc(Nc2sc(C(=O)c3ccc(F)cc3)c(N)c2C(=O)NCc2ccc(C)cc2)c1	none (no result: gsp antagonist, pAkt inh, gsp agonist)
Cn1c(=O)c2sccc2n2c(CCCC(=O)NCc3ccco3)nnc12	RXFP1 ag 14.1µM, gsp agonist inconclusive
Cc1ccc(OCC(=O)NNC(=O)C2CCN(c3ncnc4sc(C)c(C)c34)CC2)cc1	none
CN(CCCNC(=O)CSc1cc(=O)n(C)c2cc(Cl)ccc12)Cc1ccccc1	gsp agonist 18µM
COc1ccc2c(c1)[nH]c1c(N3CCSCC3)ncnc12	gsp antagonist 28.2µM, RXFP1 antagonist inconclusive
NC(=S)c1cc2ccc(O)cc2oc1=O	RXFP1 ag 13µM, gsp agonist 2.5µM (no result: RXFP1 antagonist)
CC(=O)n1cc([C@H]2C=C(C(=O)N3CCN(Cc4ccccc4)CC3)O[C@@H](OCCCCO)C2)c2ccccc21	gsp antagonist 35µM (no result: gsp agonist, RXFP1 antagonist)
CCC(C)NC(=O)c1ccccc1NC(=O)CN1C(=O)c2cccc3cccc1c23 (configuration not stated)	none (no result: gsp antagonist, pAkt inh, gsp agonist, RXFP1 antagonist)
COc1ccccc1C(=O)Nc1ccc2oc(-c3cccc4c(Br)cccc34)nc2c1	RXFP1 ag 10µM (no result: gsp antagonist, pAkt inh, gsp agonist)
COc1cc(C(=O)Nc2ccc3oc(-c4ccccc4)nc3c2)cc(OC)c1OC	RXFP1 antagonist -60 (no result: gsp antagonist, pAkt inh, gsp agonist)
N#CC(C#N)=C1C=CC=CN1/C(=C\c1ccco1)C(=O)c1ccccc1	gsp agonist inconclusive, RXFP1 antagonist -103.9
COc1cc(NC(=O)CN2c3ccccc3S(=O)(=O)c3ccccc32)cc(OC)c1	none (no result: gsp antagonist, pAkt inh, gsp agonist)
O=C(c1ccc(CS(=O)Cc2ccc(Cl)cc2)o1)N1CCN(c2ccc(F)cc2)CC1 (configuration not stated)	none
CC(c1ccccc1)N1C(=O)c2ccc(C(=O)Nc3ccccc3C(=O)O)cc2C1=O (configuration not stated)	gsp antagonist 16µM, RXFP1 antagonist -74
O=C(Nc1ccccc1F)c1nc(S(=O)(=O)Cc2ccccc2F)ncc1Cl	RXFP1 antagonist inconclusive (no result: gsp antagonist, pAkt inh, gsp agonist)
O=C(Nc1ccc(OC(F)(F)F)cc1)Nc1cccc([N+](=O)[O-])c1	gsp antagonist inconclusive, RXFP1 antagonist -74
O=C(CCCn1c(=S)[nH]c2ccccc2c1=O)N1CCCCC1	RXFP1 antagonist inconclusive
COc1cccc(C2Nc3ccccc3C(=O)N2O)c1O (configuration not stated)	pAkt inh -118%
CN(c1cccc(NC(=O)c2ccc(N(C)S(=O)(=O)c3ccccc3)cc2)c1)S(C)(=O)=O	gsp antagonist 25.1µM
CCSc1nc2sc3c(c2c(=O)[nH]1)CC(C)(CC)OC3 (configuration not stated)	none
O=C(NCc1cccnc1)c1cc(C(=O)C2CC2)c[nH]1	gsp antagonist 11µM
CCCC(=O)OCOC(=O)C1=C(C)NC(C)=C(C(=O)OC)C1c1cccc(Cl)c1Cl (configuration not stated)	none (no result: RXFP1 ag, gsp antagonist, pAkt inh, gsp agonist)
CC(C)C(C(=O)Nc1ccncc1)c1ccc(Cl)cc1 (configuration not stated)	none
O=C(NN=C1C2CC3CC(C2)CC1C3)c1ccncc1	gsp agonist inconclusive
O=C(CSc1nnc(Cc2cccs2)n1-c1ccccc1)NCc1ccc2c(c1)OCO2	pAkt inh -84.9%
CCCCC(=O)Nc1ccc(NC(=O)c2ccccc2OC)cn1	pAkt inh -108%
CCOc1cc(N2CCOCC2)c(OCC)cc1NC(=O)c1c(C)noc1C	gsp antagonist 35µM
N#Cc1ccc(-c2nc3ccc(Br)cn3c2Cc2ccccc2)cc1	gsp agonist 32µM (no result: RXFP1 ag, gsp antagonist)
COc1cc2cc(CCOC(=O)c3ccc(F)cc3)oc(=O)c2cc1OC	gsp antagonist 50µM (no result: gsp agonist, RXFP1 antagonist)
COc1ccc(N=c2oc3c(OC)cccc3cc2C(=O)NCc2ccco2)cc1OC	none
COc1cc(C2Nc3cccc4cccc(c34)N2)ccc1O	RXFP1 antagonist -70
NNc1nc2c(Cl)ccc(Cl)c2s1	gsp antagonist 28µM
O=C(CCCn1c(=S)[nH]c2cc3c(cc2c1=O)OCO3)NCc1ccco1	RXFP1 antagonist -63.6
CCc1ccc(NC(=O)c2cc3c(COC(C)=O)cnc(C)c3oc2=O)cc1	none (no result: gsp antagonist, pAkt inh, gsp agonist)
C=CC(=O)N1C/C(=C/c2ccccc2)C(=O)/C(=C\c2ccccc2)C1	RXFP1 antagonist -116 (no result: RXFP1 ag)
